Measured values reported in PubChem BioAssay AID2540 (Sanford-Burnham Center for Chemical Genomics, 2010).
In all, about 330,000 compounds went through this assay and about 4,100 (1.2%) were called active. The full list was thinned out, with actives kept by preference. Unmarked numbers belong to inactive results. Rule as the data show it: active = inhibition above about 50%; inactive = the rest.

Molecular target: Sentrin-specific protease 8 (Homo sapiens) (UniProt Q96LD8)
Experiment: blockers of human SENP8 peptidase activity – biochemical, luminescence, primary screen (AID 2540)
Details: purified SENP8, Z-RLRGG-aminoluciferin cleavage, at 10 µM, active compounds read high

Chain of Sentrin-specific protease 8 (Homo sapiens) (Q96LD8 whole entry, looked up): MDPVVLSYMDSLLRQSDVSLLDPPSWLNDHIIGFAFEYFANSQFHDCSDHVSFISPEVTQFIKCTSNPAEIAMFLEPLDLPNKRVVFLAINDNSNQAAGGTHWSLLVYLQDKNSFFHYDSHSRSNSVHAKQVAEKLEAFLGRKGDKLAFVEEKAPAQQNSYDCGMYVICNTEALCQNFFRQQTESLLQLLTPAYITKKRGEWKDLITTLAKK

Row | SMILES | inhibition
1 | COc1ccccc1OCc1nc2ccccc2s1 | 94.1% (active)
2 | CCCOC(=O)c1c(NC(=O)c2cnn3c2NC(c2ccccc2)CC3C(F)(F)F)sc2c1CCCC2 (stereo unspecified) | -1.5%
3 | COc1cc(C2C(C(=O)c3cccs3)=C(O)C(=O)N2CCN2CCOCC2)ccc1OCCC(C)C (stereo unspecified) | -3.6%
4 | CN1CCC(N(C)S(=O)(=O)c2ccc(NC(=O)c3cccc(C#N)c3)cc2)CC1 | -1.55%
5 | Cc1ccc(-n2[nH]c(C)c(/C=N/NC(=O)c3cccc([N+](=O)[O-])c3)c2=O)cc1C | -5.78%
6 | C=CCN(C(=O)Nc1ccc2c(c1)nc(C)n2C)c1ccccc1 | 0.305%
7 | O=S(=O)(Nc1ccc2nc(N3CCOCC3)sc2c1)c1ccccc1 | 9%
8 | O=S(=O)(NCC1CCCO1)c1cnc(Cl)c(Cl)c1 (stereo unspecified) | 3.51%
9 | Cc1nn(CC(=O)Nc2ccc(C#N)cc2)c(C)c1[N+](=O)[O-] | -9.74%
10 | COC(=O)C1=C(N)Oc2cc(C)[nH]c(=O)c2C1c1ccc(Cl)cc1 (stereo unspecified) | 3.38%
11 | CC(C)n1cnc2c(NCc3ccccc3)cc(N[C@@H](CO)Cc3ccccc3)cc21 | 72.8% (active)
12 | CC/C(Cc1ccccc1)=N/NC(=O)CCn1nnc2ccccc21 | 2.91%
13 | O=C(Nc1ccccc1)c1cc2ccccc2[nH]1 | 72% (active)
14 | Cc1ccc(N(Cc2ccccc2O)C(=O)c2ccccc2F)cc1 | 9.54%
15 | Cn1c(-c2ccco2)nc2cc3ccccc3cc21 | 94.4% (active)
16 | O=C(c1ccc(F)cc1)n1c(=S)nc2ccccn21 | 64.1% (active)
17 | O=C(Nc1nnc(C2CC2)s1)c1ccccn1 | 20.9%
18 | O=C(NCCc1ccco1)C(=O)NCCC1CCCCN1S(=O)(=O)c1ccccc1 (stereo unspecified) | 2.72%
19 | Cc1ccc(/C(N)=N/OC(=O)COc2ccc(Cl)c(C)c2)cc1 | -7.2%
20 | Cc1cc(=O)[nH]c(N/N=C/c2ccc3c(c2)OCCO3)n1 | -1.24%
21 | CCCCNC(=O)C1CCCNC1=O (stereo unspecified) | -10.4%
22 | O=C(C[C@@H]1C/C=C\CCC(=O)OC[C@@H]2CCCN2C1=O)NCCO | -14.7%
23 | CC(OC(=O)c1cc2ccccc2[nH]1)C(=O)N(C)c1ccccc1 (stereo unspecified) | -8.47%
24 | COc1cc(C(=O)OC2CCOC2=O)c([N+](=O)[O-])cc1OC (stereo unspecified) | -2.98%

Row | SMILES | inhibition
25 | O=C(CNCc1ccco1)Nc1cc(S(=O)(=O)N2CCOCC2)ccc1N1CCCC1 | -6.3%
26 | Cc1ccc(-n2c(-c3ccc(Cl)cc3)n[nH]c2=S)cc1 | -0.548%
27 | Cc1cccc2cc3c(N)c(C(=O)N4CCCc5ccccc54)sc3nc12 | -4.99%
28 | CN(CC(=O)Nc1ccc(Cl)cc1)CC(=O)Nc1cccc2ccccc12 | -2.39%
29 | Cc1nc(C(=O)N2CCCC(C(=O)c3ccc(Cl)cc3)C2)cs1 (stereo unspecified) | -2.8%
30 | Cc1cc(Nc2ccc(Br)cc2)nc2ccccc12 | -6.96%
31 | Cn1c(Cn2nnc3ccccc32)nnc1SCC(=O)c1ccccc1F | 0%
32 | Cc1nonc1C(=O)N/N=C/c1ccc(O)cc1 | 97.5% (active)
33 | CCN1C(=O)c2cccc3c(N)ccc1c23 | 83.8% (active)
34 | COc1cccc(C(=O)Nc2ccc(N3CCCC3)cc2)c1 | 96.4% (active)
35 | COc1ccc2c(c1OC)C(=O)OC2Nc1nc(-c2ccccc2)cs1 (stereo unspecified) | 1.85%
36 | CNC(=O)c1cc2c(ccc3ccccc32)oc1=N | -3%
37 | Clc1ccc(C=NC23CN4CN(CN(C4)C2)C3)cc1 | 8.45%
38 | CCOC(=O)C1=C(NC(=S)NC(=O)c2ccccc2)c2ccccc2CC1(C)C | -5.5%
39 | CCOc1ccc(N/C=C/C(=O)c2ccccc2)cc1 | 93.7% (active)
40 | Cc1cccc(C(=O)Nc2nnc(S(=O)(=O)N3CCCCCC3)s2)c1 | 18.3%
41 | C=CCSc1nnc(Cn2c(=O)sc3ccccc32)n1C | -1.6%
42 | COc1ccc(C2/C=C\CN(S(=O)(=O)c3cccs3)CC(=O)N2Cc2ccc(F)cc2)cc1 (stereo unspecified) | -0.424%
43 | CC1CN(S(=O)(=O)c2ccc(C(=O)Nc3sccc3C(N)=O)cc2)CC(C)O1 (stereo unspecified) | -3.19%
44 | COc1ccc(C(=O)OCC(=O)c2ccc(Cl)s2)c(OC)c1OC | -5.24%
45 | CN(Cc1nc2ccccc2s1)C(=O)c1ccc(F)cc1 | -4.17%
46 | CC(Sc1nnc(-c2cccs2)n1C1CC1)C(=O)NCC1CCCO1 (stereo unspecified) | -0.203%
47 | O=C(O)c1cccc(N=NN2CCCCCC2)c1 | 88.8% (active)
48 | COc1ccc(C2C3=C(OC(C)=O)c4ccccc4C3=Nc3c2c(=O)n(C)c(=O)n3C)cc1 (stereo unspecified) | 7.93%

Row | SMILES | inhibition
49 | O=C(COC(=O)c1c2c(nc3ccccc13)CCCC2)c1ccc(Br)s1 | -1.41%
50 | CC(OC(=O)CCCOc1ccccc1)C(=O)Nc1ccc(Cl)cn1 (stereo unspecified) | -14.4%
51 | CCOC(=O)C1CCCCN1Cc1ccc(OC)c(OC)c1OC (stereo unspecified) | -0.162%
52 | COc1ccc(Br)cc1C(=O)NC(=S)Nc1cc(-c2nc3ccccc3[nH]2)ccc1C | 3.06%
53 | Clc1ccc(COn2c(-c3ccc(Cl)cc3Cl)nc3ncccc32)cc1 | 1.77%
54 | O=C(Nc1ccc(NC(=O)c2ccc3c(c2)OCO3)cc1)c1cccc(Cl)c1 | -4.6%
55 | c1csc(-c2nc(-c3ccncc3)no2)c1 | 57.3% (active)
56 | COc1ccc(NC(=O)CN(C)C(=O)Cc2coc3cc(C)c(C)cc23)cc1 | -3.13%
57 | CCc1ccc(Oc2coc3cc(O)ccc3c2=O)cc1 | -15.7%
58 | CCOC(=O)c1ccc(Nc2cc3ccccc3c(=O)[nH]2)cc1 | 64.2% (active)
59 | Cc1ccccc1Nc1nc(N)nc(COC(=O)CCC(=O)c2ccc(F)cc2)n1 | -5.5%
60 | O=[N+]([O-])c1c(NCCO)cc(Sc2nc3ccccc3s2)c2nonc12 | 85% (active)
61 | COCC(C)NC(=O)COc1nncc2ccccc12 (stereo unspecified) | -1.01%
62 | O=C(c1ccccc1)C(Cn1cncn1)C(Sc1ccccc1)c1ccccc1 (stereo unspecified) | -0.476%
63 | CCN(CC)S(=O)(=O)c1ccc(-c2cn3ccc(C)cc3n2)cc1 | -1.4%
64 | CCC1(CC)Cc2ccccc2-c2nc(CCl)[nH]c(=O)c21 | 1.95%
65 | Cc1ccc(/C=N/NC(=O)c2cc3ccccc3cc2O)o1 | 55.8% (active)
66 | COc1ccc(C(=O)Nc2ccccc2C(=O)N2CCN(c3ccccc3)CC2)cc1 | 0.756%
67 | CN(C(=O)CSc1nncc2ccccc12)C1CCCCC1 | -9.8%
68 | CCCc1cc(C(=O)Nc2ccc(Cl)cn2)cs1 | 66.2% (active)
69 | O=C(NCc1ccccc1Cl)C1CCCN1S(=O)(=O)c1ccc(F)cc1 (stereo unspecified) | -7.31%
70 | O=C(O)CN1C(=O)CC(Cc2ccccc2)C1=O (stereo unspecified) | 4.48%
71 | COc1ccccc1NC(=O)CCC(=O)OC(C)C(=O)c1ccccc1 (stereo unspecified) | -4.92%
72 | Cc1ccc(NC(=O)CC2C(=O)N(Cc3ccccc3)C(=S)N2NC(=O)c2cccc(F)c2)c(C)c1 (stereo unspecified) | -4.05%

Row | SMILES | inhibition
73 | COc1ccc(CCNC(=O)CCn2c(=O)c3ccccc3n(CC(=O)NCC3CCCO3)c2=O)cc1OC (stereo unspecified) | -9.64%
74 | O=C(Nc1cc2c3c(c1)CC(=O)N3CCC2)c1ccccc1F | 3.3%
75 | O=C(c1ccc(F)cc1)n1cc(C(=S)N2CCOCC2)c2ccccc21 | -5.7%
76 | Cc1cccc(C)c1NC(=O)CNC(=O)c1ccc2c(c1)OCCO2 | -10.7%
77 | O=c1[nH]cnc(O)c1C(c1ccc(F)cc1)c1c(O)nc[nH]c1=O | -12.7%
78 | O=C(O)c1ccccc1OCc1ccccc1Cl | 1.22%
79 | Cc1ccc(-c2nc(CSCC(=O)NC3CCN(Cc4ccccc4)CC3)c(C)o2)cc1 | -1.87%
80 | CC1(C)CC(N(Cc2ccccc2)C(=O)Cc2ccccc2)CCO1 (stereo unspecified) | -3.89%
81 | CC1CCC2(CC1)NC(=O)N(CC(=O)c1cccn1C)C2=O (stereo unspecified) | -3.15%
82 | Cc1ccc(CS(=O)Cc2ccc(C(=O)N3CCOCC3)o2)cc1 (stereo unspecified) | -6.99%
83 | Brc1ccc(-c2noc(-c3ccccc3)n2)o1 | 73% (active)
84 | Cc1cccc(Nc2nc(-c3ccccc3)cs2)n1 | 81.3% (active)
85 | CC(C)(CSc1nncn1/N=C/c1ccco1)NS(=O)(=O)c1ccc(Cl)cc1 | -9.04%
86 | C/C(=N\Nc1nncc2ccccc12)c1ccc(Cl)c([N+](=O)[O-])c1 | 5.46%
87 | Cc1ccc(NC(=O)c2ccc(S(=O)(=O)NCC3CCCO3)cc2)cc1C (stereo unspecified) | 9.11%
88 | Cc1cccc(C)c1Nc1nnc(SCC(=O)Nc2sccc2C#N)s1 | 9.07%
89 | COc1cccc(NC(=O)CSc2nnc(C3CCCCC3)n2N)c1 | 6.19%
90 | CCOC(=O)c1cccnc1NC(=O)c1ccncc1 | -5.42%
91 | COc1ccccc1C1=CC(=O)C[C@H](c2ccc(F)cc2)C1 | -4.36%
92 | CC1CC(C)CN(CCC(=O)Nc2ccc3c(c2)CCC3)C1 (stereo unspecified) | 7.63%
93 | C(=N\Nc1ccc2ccccc2n1)/c1ccc2c(c1)OCO2 | 93.1% (active)
94 | Cn1nnnc1-c1cc(Cl)cc(Cl)c1 | 3.44%
95 | Cc1ccc(N/C=C/C(=O)c2ccccc2)cc1C | 88.8% (active)
96 | O=C(C1CCN(C2CCN(Cc3ccc4cc(F)ccc4n3)CC2)CC1)N1CCCC1 | -5.41%
